Source: PubChem (several laboratories)
Ec RNAP inh = Escherichia coli RNA polymerase inhibition. inhibition, %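 (tested at 10 µM)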. AID 559. E. coli RNA polymerase, fluorescence transcription assay. actives 0.2% (n = 62,000); in the data active = inhibition above about 20%;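 note: 0% = enzyme without compound and 100% = no enzyme blank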
TNAP act DEA = activates human TNAP at intermediate phosphate acceptor concentration; P05186; activation factor at 20 µM; 64,000 tested, under 10 active; purified TNAP, CDP-star luminescence, 100 mM DEA, 30 min; active compounds read high; scale: 0 levamisole-inhibited, 1 vehicle-only enzyme;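 active = activation factor of at least 2 at 20 µM, relative to controls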
SK-BR-3 tox 24h = SK-BR-3 proliferation inhibitors; SK-BR-3 viability, CellTiter-Glo ATP luminescence, 24 h; active compounds read low; viability, % at 10 µM; actives 0.47% (n = 41,000);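 active = viability at or below the median of all test compounds minus 3 SD, in both replicates if run twice, cut at about 45% in these data; inconclusive = duplicate replicates that disagree with each other; inactive = viability above that cutoff in every replicate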;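 note: 100% = median untreated cell wells and 0% = median positive control drug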
Her2 expr inh = Her2 kinase expression inhibition. actives 0.69% (n = 65,000). P04626. HER2 level % of control, % at 10 µM. SKBR-3 HER2 protein level, AlphaScreen, 18-24 h; active compounds read low. AID 645;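 active = HER2 level under 5% of the carrier-only control; inconclusive = no clear call, values can overlap the other calls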;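 note: 100% = DMSO carrier and 0% = 500 nM PU-H71 HSP90 inhibitor; lower value means stronger loss of Her2 protein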
BAP1 block = human BAP1 deubiquitinase inhibition; calls only at 20 µM; recombinant BAP1, Ub-AMC hydrolysis fluorescence kinetic; active compounds read low; actives 0.48% (n = 72,000);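 active = activity remaining at or below 50% of control, provided the compound also passes the data quality filters; inactive = the rest, including low values that fail the filters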;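 note: 100% = DMSO wells rate and 0% = substrate alone blank rate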
BAP1 inh conf = BAP1 (human) enzyme inhibition, confirmed | shares compounds with BAP1 block | purified BAP1, Ub-ethyl ester hydrolysis, HPLC; active compounds read low | % of control activity, % at 20 µM | actives 8% (n = 310);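 active = percent of control activity at or below 60%; inconclusive = HPLC trace unusable from injection failure or solvent front hiding peaks; inactive = the rest, plus ubiquitin peak ratio over a set limit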
* = called active by the depositor; i = inactive; ? = inconclusive; . = no result given; + = active, no number. This is a sample that favours compounds with a hit; in the whole collection about 1.4% have one here.

SMILES	Ec RNAP inh	TNAP act DEA	SK-BR-3 tox 24h	Her2 expr inh	BAP1 block	BAP1 inh conf
COc1ccc(-c2cc3c(=O)n(CC(=O)NC4CCN(Cc5ccccc5)CC4)ncn3n2)cc1	5	0.9	88	70	+	87
Cc1cc(OCc2ccc(F)cc2)nc(-c2ccccc2O)n1	2	0.9	93	96	+	165
CCOC(=O)Cn1nnnc1CN(Cc1ccc(OC)cc1)Cc1cc2cc(CC)ccc2[nH]c1=O	11	0.9	95	64	+	97
COc1ccc(NC(=O)c2c(NC(=O)CNCc3ccco3)sc3c2CCC3)c(OC)c1	-1	1	92	117	+	?
COc1ccc(C2CC(=O)N3CN(c4ccc(C)c(Cl)c4)CSC3=C2C#N)cc1OC (configuration not stated)	4	1	.	113	+	?
O=C1[C@H]2[C@@H](C(=O)N1c1cc(Cl)cc(Cl)c1)[C@]1(C(=O)Nc3ccccc31)N1CCC[C@@H]21	12	0.9	94	79	+	95
Cc1nc(C)c(C(=O)Nc2ccccc2C)s1	.	.	.	.	i	.
CCCc1nc2oc3cc(OC)ccc3c(=O)c2c(=O)n1Cc1ccco1	.	0.9	74	61	i	.
CCCCNC(=O)c1cc2c(-c3ccc(Cl)cc3)nn(C)c2s1	-3	0.9	.	67	+	95
CCC(=O)N1CCc2cc(S(=O)(=O)NC(C(=O)NCc3ccc(C)cc3)C(C)C)ccc21 (configuration not stated)	-2	1	102	88	+	i
Cc1cccc(C)c1NC(=O)c1c(-c2ccccc2Cl)noc1C	.	.	.	.	i	.
COc1ccc(-c2cc(C)[nH]c(=S)n2)cc1	.	.	.	.	i	.
O=C(CCc1ccccc1)Nc1nnc(-c2ccccc2I)s1	.	.	.	.	i	.
CCOC(=O)c1[nH]c(CSc2nnc(-c3ccc(OC)cc3)o2)c(C(=O)OCC)c1C	6	0.9	65	83	+	138
c1ccc(-c2nnc3sc(-c4csc5c4CCCC5)nn23)cc1	8	1	57	83	+	59*
CC1=C(C(=O)Nc2cccc(C)c2C)C(c2ccc(N(C)C)cc2)NC(=S)N1 (configuration not stated)	.	.	.	.	i	.
CCOC(=O)c1c(NC(=O)CSc2nnc(CNc3ccc(F)cc3)o2)sc(C)c1C	6	0.8	.	145	+	?
O=[N+]([O-])c1ccc(Cl)c(S(=O)(=O)Nc2ccc(O)c(Sc3nc4ccccc4s3)c2)c1	.	.	.	.	i	.
Cc1cc(C)cc(OCc2nnc(SCC(=O)N3CCN(c4ccccc4)CC3)o2)c1	3	0.8	88	68	+	94
Nc1nc(OCC(F)(F)F)cc(OCC(F)(F)F)n1	.	.	.	.	i	.
CC(=O)C(C(C)=O)c1c(Cl)c(O)c(O)c2c(C(=O)c3ccccc3)coc12	32*	0.8	117	5	+	64
CCOC(=O)C1CCN(c2nc3cc(OC)ccc3cc2C#N)CC1	10	0.9	100	105	+	117
CC(C)CC(C(=O)Nc1ccccc1C(C)C)N1C(=O)c2ccccc2C1=O (configuration not stated)	.	.	.	.	i	.
CCc1ccc(N/C(SCc2cccc(F)c2)=C(/C#N)C(=O)NCc2ccco2)cc1	5	0.9	.	85	+	111
Cc1ccc(-n2nnnc2SCC(=O)Nc2cccc(NC(=O)c3ccco3)c2)cc1C	4	0.9	104	118	+	92
SMILES	Ec RNAP inh	TNAP act DEA	SK-BR-3 tox 24h	Her2 expr inh	BAP1 block	BAP1 inh conf
CCOC(=O)C1Cn2c(nc3c(c2=O)C2(CCCC2)Cc2ccccc2-3)S1 (configuration not stated)	.	0.9	93	83	+	97
COc1ccc(Cn2nnnc2C(c2ccccn2)N2CCN(c3cc(Cl)ccc3C)CC2)cc1 (configuration not stated)	-5	0.9	.	87	+	84
COc1cc(-c2c(C#N)c(N)n3c(nc4ccccc43)c2C#N)ccc1OCc1ccccc1	.	.	.	.	i	.
CCOC(=O)CNC(=O)c1c(-c2ccccc2Cl)noc1C	.	.	.	.	i	.
CCC(CC)C1C(C#N)=C(N)Oc2n[nH]c(C)c21 (configuration not stated)	10	0.8	90	132	i	.
COc1ccc(Br)cc1C(=O)Nc1cc2c(ccc3ccccc32)oc1=O	.	.	.	.	i	.
CN1CCN(Cc2c(O)ccc3occ(C(=O)c4ccccc4)c23)CC1	10	0.9	99	145	i	.
CCn1c(=O)c2cc(C(=O)N3CCOCC3)sc2c2ccccc21	10	0.9	.	68	+	83
CCOC(=O)N1CCC(NC(=O)c2ccc3c(c2)sc2nc(-c4ccccc4)cn23)CC1	3	0.9	.	47	+	101
CC1=C(C(=O)OCCCBr)C(c2ccccc2)NC(=O)N1 (configuration not stated)	.	.	.	.	i	.
CC(C)CCn1c(SCc2ccc(Cl)cc2)nc2c1c(=O)[nH]c(=O)n2C	6	0.9	80	44	i	.
CCc1cccc2c(C#N)cn(CC(=O)NCc3ccco3)c12	-3	1	105	122	i	.
N#Cc1nc(-c2ccccc2F)oc1NCCN1CCOCC1	2	1	.	96	+	87
COc1cccc(C(c2nnnn2CCc2ccccc2)N2CCN(c3ccccc3)CC2)c1OC (configuration not stated)	1	0.9	47	70	i	.
Cc1ccc(OCCSc2nc3ccc(Br)cc3[nH]2)cc1C	.	.	.	.	i	.
O=C(CCSc1nnc2scc(-c3ccccc3)n12)Nc1nc(-c2ccccc2)ns1	5	1	80	103	+	126
CCOC(=O)c1ccccc1NC(=O)c1ccccc1Cl	.	.	.	.	i	.
CCOCCCN(C(=O)Nc1ccc(CC)cc1)C1CCN(C(C)=O)CC1	-5	1	.	85	i	.
Cc1cc(C)cc(-n2c3nc4ccccc4nc3c3c(=O)n(Cc4ccco4)cnc32)c1	8	0.9	153	7	.	.
CC(C)c1nc(SCC(=O)Nc2cccc(C(F)(F)F)c2)c2c(=O)n(C)c(=O)n(C)c2n1	6	1	.	91	+	103
COc1ccc2nc(N3CCC(O)CC3)c(C#N)cc2c1	2	1.1	121	112	i	.
Cc1cccc(OCC(=O)Nc2ccc(N3CCN(S(C)(=O)=O)CC3)cc2)c1C	7	0.9	107	122	+	98
COc1ccccc1OCc1ccc(C(=O)n2nc(C)c(Cl)c2C)o1	2	0.9	94	79	+	128
Cc1cccn2c(=O)c3cc(C(=O)N4CCc5ccccc54)n(C)c3nc12	9	1.1	84	80	+	i
COc1ccc(CNS(=O)(=O)c2ccc(S(=O)(=O)N3CCCCC3)cc2)cc1	3	0.9	74	102	+	?
